Assay results taken from PubChem BioAssay (NCATS).
Results filed as inconclusive are left out. Entries that show only a call come without a potency. Active and inactive are the calls of the source. The call rests on the fitted dose curve; in most records, active means well fitted cell-killing curve with a large enough effect; inconclusive means small, poorly fitted or top-dose-only effect, or effect the other way; inactive means flat fitted curve, though single readings scatter.

Tested on: OV90
Assay: Primary qHTS to identify gynecologic anti-cancer compounds using libraries of approved drugs and bioactive compounds (AID 1345084); further: nearly all actives have a fitted effect of over 55% in size
Conditions: Gynecologic cancer cell panel viability, ATPlite luminescence, 48 h; series mostly up to 57.5 µM
In short: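 Cell viability after 48 h drug treatment, ATPlite luminescence readout; five doses.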

**Q.** With `CC1(C)CC[C@]2(C(=O)OC3OC(CO)C(O)C(O)C3O)CC[C@]3(C)C(=CCC4[C@@]5(C)C[C@@H](O)[C@H](OC6OC(C(=O)O)C(O)C(O)C6O)C(C)(C)C5CC[C@]43C)[C@@H]2C1` (stereo partly specified) as the compound, how does the activity change, negative = cytotoxicity read?
**A.** 1.98% [at 11.6 µM] (inactive)

**Q.** With `O=[N+]([O-])c1cc(Cl)ccc1S(=O)(=O)N1CCN(Cc2ccccc2)CC1` as the compound, how does the Potency read?
**A.** inactive

**Q.** Which Potency does the source give for `COc1cc(C(=O)OC[C@H]2O[C@@H](OC(C)(C)C(=O)O)[C@H](O)[C@@H](O)[C@@H]2O)cc(OC)c1O` here?
**A.** inactive

**Q.** `C/C=C(/C)C(=O)OC1C2OC2C2(CO2)C2C3OC(=O)C(C)C3CCC12C` (stereo unspecified) was tested. Which Potency did it give?
**A.** inactive

**Q.** How did the Potency turn out when `COc1cccc(CNc2ccc(S(=O)(=O)Nc3nc4ccccc4s3)cc2)c1O` was run?
**A.** inactive

**Q.** `C[C@]1(O)CC[C@@H]2C(C(=O)O)=CO[C@@H](O[C@@H]3O[C@H](CO)[C@@H](O)[C@H](O)[C@H]3O)[C@@H]21` was tested. Which Potency did it give?
**A.** inactive

**Q.** `C/C=C(\C)C(=O)OC[C@H]1O[C@@H](O[C@H]2[C@@H](O[C@H]3O[C@H](CO)[C@@H](O)[C@H](O)[C@H]3O[C@@H]3O[C@H](CO)[C@@H](O)[C@H](O)[C@H]3O)O[C@H](COC(=O)/C(C)=C/C)[C@@H](O)[C@@H]2O)[C@H](O)[C@@H](O)[C@@H]1O` was tested. Which activity change, negative = cytotoxicity did it give?
**A.** 4.16% [at 11.6 µM] (inactive)

**Q.** `C=CC(C)(CC/C=C(\C)C(=O)OC)OC1OC(COC(=O)CC(C)(O)CC(=O)O)C(O)C(O)C1O` (stereo unspecified) was tested. Which Potency did it give?
**A.** inactive

**Q.** Which Potency does the source give for `OC[C@H]1O[C@@H](Oc2cc(O)cc(-c3cc4ccc(O[C@@H]5O[C@H](CO)[C@@H](O)[C@H](O)[C@H]5O)cc4o3)c2)[C@H](O)[C@@H](O)[C@@H]1O` here?
**A.** inactive

**Q.** For `CC1=C[C@H](O)[C@H]2C(C)(C)CCC[C@]2(C)[C@@]1(O)CO`, which Potency is on record?
**A.** inactive

**Q.** How did the activity change, negative = cytotoxicity turn out when `CC1OC(O[C@@H]2[C@H](O)[C@@H](OC3OC(CO)C(O)C(O)C3O)[C@H](OC(=O)[C@]34CCC(C)(C)C[C@H]3C3=CCC5[C@@]6(C)CC[C@H](O[C@@H]7O[C@H](C(=O)O)[C@@H](O)[C@H](O[C@@H]8OC[C@@H](O)[C@H](O)[C@H]8O)[C@H]7O[C@@H]7O[C@H](CO)[C@H](O)[C@H](O)[C@H]7O)[C@@](C)(C=O)C6CC[C@@]5(C)[C@]3(C)C[C@H]4O)O[C@@H]2C)C(O)C(O)C1OC1OCC(O)C(O)C1O` (stereo partly specified) was run?
**A.** -6.72% [at 6.55 µM] (inactive)

**Q.** Which Potency does the source give for `COc1cc2nc(=NC(=O)c3cccnc3)n3c(c2cc1OC)NCC3` here?
**A.** inactive

**Q.** With `COc1c2c(c(C)c3c1C(=O)OC3)OC1(C)CC(O)C34OC(OC)(CC(O)C3(C)C1C2)OC4(C)C` (stereo unspecified) as the compound, how does the Potency read?
**A.** inactive

**Q.** How did the Potency turn out when `CC1CCCCCCCc2cc(O)cc(O)c2C(=O)O1` (stereo unspecified) was run?
**A.** inactive

**Q.** Which Potency does the source give for `C=C1Cc2c(Cl)cc3[nH]c4c5c3c2[C@@]2(O)[C@@H]1C[C@@H]2C(C)(C)O[C@H]5C1CC[C@@]2(O)[C@@]35O[C@@H]3[C@H]3OC(C)(C)[C@H]3O[C@H]5CC[C@]2(C)[C@@]41C` (stereo partly specified) here?
**A.** inactive

**Q.** `C[C@@H]1[C@H]2[C@H](O[C@@H]3O[C@H](CO)[C@@H](O)[C@H](O)[C@H]3O)OC=C(C(=O)O)[C@H]2C[C@@H]1OC(=O)/C=C/c1ccc(O)cc1` was tested. Which Potency did it give?
**A.** inactive

**Q.** For `C/C(CO)=C1/CCC23COC(C2)C(O)(C(=O)O)CCC13` (stereo unspecified), which Potency is on record?
**A.** inactive

**Q.** For `CC1(C(=O)O)CCCC2(C)C3CCC4CC3(CCC12)CC4(O)CO` (stereo unspecified), which Potency is on record?
**A.** inactive

**Q.** How did the Potency turn out when `CC(C)(O)C1OC1C1=CC(=O)C2(C)OC2C1O` (stereo unspecified) was run?
**A.** inactive

**Q.** With `C[C@@H]1CC[C@]2(C(=O)O[C@@H]3O[C@H](CO[C@@H]4O[C@H](CO)[C@@H](O)[C@H](O)[C@H]4O)[C@@H](O)[C@H](O)[C@H]3O)CC[C@]3(C)C(=CCC4[C@@]5(C)CC[C@H](O)[C@](C)(C(=O)O)C5CC[C@]43C)[C@@H]2[C@]1(C)O` (stereo partly specified) as the compound, how does the activity change, negative = cytotoxicity read?
**A.** 16.5% [at 11.6 µM] (inactive)

**Q.** How did the Potency turn out when `COCC1OC(n2cnc3c(=O)[nH]cnc32)C(O)C1O` (stereo unspecified) was run?
**A.** inactive

**Q.** For `CCOC(=O)c1ccc(NC2CCCCC2)c(N)c1`, which Potency is on record?
**A.** inactive

**Q.** For `C=C1C(OC(C)=O)[C@@]23CCC4[C@](C)(C(=O)O)CCC[C@@]4(C)[C@]2(O)CC[C@H]1C3` (stereo partly specified), which Potency is on record?
**A.** inactive

**Q.** For `C[C@]12CC/C(=N\OCC(=O)O)C=C1CC[C@@H]1[C@@H]2[C@@H](O)C[C@@]2(C)[C@H]1CC[C@]2(O)C(=O)CO`, which Potency is on record?
**A.** inactive

**Q.** With `OCC1OC(Oc2cc(O)cc(/C=C/c3ccc(OC4OC(CO)C(O)C(O)C4O)cc3O)c2)C(O)C(O)C1O` (stereo unspecified) as the compound, how does the Potency read?
**A.** inactive

**Q.** `Cc1ccccc1NC(=O)Nc1ccc(CN2C(=O)N([C@@H](CC(C)C)C(=O)N[C@@H](CC(=O)O)c3ccccc3)C(=O)C2(C)C)cc1` was tested. Which Potency did it give?
**A.** inactive
